An excerpt weighted towards active compounds, which were near 4.2% of everything screened.
ssDAF-12 act: activates DAF-12 receptor from parasite S. stercoralis; HEK293 ssDAF-12/GRIP1 lit1-tk-luc reporter, luminescence; % of 3 µM dafachronic acid response; activation, % at 6.8 µM; actives 1% (n = 370,000); AID 652126;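 active = activation above the mean over all tested compounds plus 3 SD, cut at about 0.9% in these data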;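 note: 0% = DMSO-only wells and 100% = 3 µM delta7-dafachronic acid wells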
Wnt bcat act: activators of Wnt/beta-catenin signaling | Wnt/beta-catenin reporter cell assay, activator, plate reader | activation, % at 9.35 µM | actives 1.2% (n = 300,000) | AID 743398; in the data active = activation above about 30%, passing the limit was not always enough; inconclusive = no clear call, values can overlap the other calls;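 note: 0% = neutral control wells and 100% = positive control wells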
hgDAF12 agonist: hgDAF-12 agonism, primary luciferase screen | actives 1.8% (n = 370,000) | HEK293 GAL4-hgDAF12 UAS-luciferase reporter, agonist luminescence; normalized to butyrate control | AID 687014 | activation, % at 6.8 µM;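 active = activation above a cutoff set at the mean of all screened compounds plus 3 SD, cut at about 10% in these data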;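 note: 0% = DMSO wells and 100% = sodium butyrate wells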
esBAF inh: blocks esBAF chromatin remodeling in mouse ES cells | AID 602393 | Bmi1-luciferase knock-in reporter, 24 h; 100% = twice the neutral-well signal | reporter increase, % at 12.5 µM | actives 2% (n = 350,000); in the data active = activation above about 40%; inconclusive = no clear call, values can overlap the other calls;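 note: 0% = median of the plate's neutral control wells and 100% = double that signal; a rise in the Bmi1 reporter signal indicates esBAF inhibition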
DAX1 StAR inh: inhibitors of DAX1 repression of SF-1 activated StAR promoter; HEK293T StAR-luciferase reporter, SF-1/DAX-1 repression relief; inhibition, % at 6.8 µM; actives 1.1% (n = 370,000); AID 652010;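 active = inhibition above the mean over all tested compounds plus 3 SD, cut at about 3.6% in these data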;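 note: 0% = DAX-1 cells with DMSO and 100% = cells lacking DAX-1 with DMSO; higher inhibition means more luminescence from relief of DAX-1 repression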
hcDAF12 agonist: H. contortus DAF-12 activation, primary screen; actives 1.4% (n = 370,000); activation, % at 6.8 µM; HEK293 hcDAF-12 lit1-tk-luc reporter, luminescence; 0% DMSO, 100% Δ7-dafachronic acid;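 active = activation above the mean of all tested compounds plus 3 SD, cut at about 5.5% in these data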;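 note: 100% = response to 3 µM Δ7-dafachronic acid high control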
* hit, by the source's call; u = inconclusive; x = no result given; ! = not confirmed by another sample.

SMILES | ssDAF-12 act | Wnt bcat act | hgDAF12 agonist | esBAF inh | DAX1 StAR inh | hcDAF12 agonist
COc1ccccc1Cc1c(-c2ccc(F)cc2)nc2c3ccccc3ccn12 | 0.5 | 2.4 | 4.5 | x | -0.4 | 5.8*
C[C@H](CO)N1C[C@H](C)[C@H](CN(C)Cc2ccc(-c3ccccc3)cc2)OCc2cn(nn2)CCCC1=O | x | x | x | -5.2 | x | x
COCCCN(C(=S)Nc1cc(C)cc(C)c1)C(C)c1ccncc1 (stereo not given) | 0.9* | 12.3 | -1.5 | x | -0.1 | -0.7
O=C(Nc1ccc(Cl)cc1)C1C2CCCCC21 (stereo not given) | 1.2* | 19.7 | 11.7* | 72.5* | 1.5 | 3.0
CCCC(=O)N1CCC1(C)C(=O)Nc1cc(-c2ccccc2)nn1C (stereo not given) | 0.0 | 32.6* | 11.7* | 55.2* | 3.9* | 2.9
Cc1cccc(C)c1NC(=O)C(c1ccncc1)n1c(=O)c(-c2cc3ccccc3[nH]2)nc2ccccc21 (stereo not given) | 1.0* | -2.7 | 10.6* | x | 2.5 | 6.4*
CCC(=O)N1[C@H](CO)[C@H](c2ccc(-c3cccc(F)c3)cc2)[C@H]1CNC(C)=O | x | x | x | 1.1 | x | x
C/C(CC(=O)Nc1ccc(F)cc1)=N\NC(=O)c1ccccn1 | -0.7 | 7.6 | 11.0* | 32.1 | 2.2 | 3.7
COc1ccccc1CNc1nc(C)c(C(=O)N(C)C)s1 | -1.0 | -0.3 | 0.6 | 1.6 | 0.2 | -1.1
COc1ccccc1-c1cccc([C@@H]2C[C@H]3[C@H](CON3C)CN2C)c1 | -0.5 | -2.8 | -2.5 | 7.5 | 3.8* | -0.7
COc1ccc2cc(C(=O)NCc3ccco3)c(=Nc3ccc(C(=O)O)cc3)oc2c1 | -0.3 | 42.3* | 10.8* | -7.0 | 0.8 | 5.5
CO[C@@H]1CN(C)C(=O)c2ccc(NC(=O)c3ccc4c(c3)OCO4)cc2OC[C@H](C)NC[C@@H]1C | x | x | x | -4.3 | x | x
Cc1ccc(NC(=O)COC(=O)c2ccccc2Nc2ccccc2)cc1 | -1.2 | -1.0 | -0.9 | x | -0.1 | 0.2
COc1c(C(=O)Nc2ccc(Br)cn2)ccc2ccccc12 | -0.5 | 28.9 | 4.3 | 49.0* | -0.1 | 0.9
Cc1cc(Cl)ccc1OCC(=O)N1CCCCC1 | -1.1 | x | 7.2 | 58.3* | 1.2 | 1.9
COc1ccc(C/C(N)=N/OC(=O)c2cccs2)cc1 | -1.0 | 0.9 | 5.3 | x | 1.1 | 0.4
CC(C)COC(=S)Nc1ccccc1 | -0.6 | x | 3.6 | 59.5* | 0.0 | 1.9
C[C@H](CO)N1C[C@H](C)[C@@H](CN(C)S(=O)(=O)c2cccs2)Oc2c(NC(=O)Nc3ccc4c(c3)OCO4)cccc2C1=O | -1.3 | -0.6 | -2.7 | 56.7*! | -0.1 | -1.6
CCc1cccc(NC2c3ccccc3C(=O)N2c2ccc(C)cn2)c1 (stereo not given) | -0.3 | 13.8 | 11.6* | 16.7 | 3.3 | 4.1
C[C@@H]1CCCCO[C@H](CN(C)C(=O)C2CCCCC2)[C@H](C)CN([C@@H](C)CO)C(=O)c2cc(NC(=O)CCCN(C)C)ccc2O1 | x | x | x | -3.0 | x | x
CC(=O)/C(=N\Nc1ccccc1)Sc1nnc(-c2ccccc2)n1-c1ccccc1 | -1.3 | -1.1 | 0.6 | x | -0.1 | -0.7
COc1ccc(NC(=O)c2ccccc2SC)cc1 | -1.5 | 1.1 | 1.3 | x | 0.6 | -0.2
CCOCC(=O)N1CCc2ccccc21 | 0.0 | x | 1.6 | 4.9 | 0.2 | 5.3
COCc1nnc(NC(=O)c2ccco2)s1 | -0.4 | x | 1.1 | 45.0* | -0.4 | 0.1
O=C(O)c1ccc(-c2noc(-c3ccccc3C(F)(F)F)n2)cc1 | -0.5 | u | 4.1 | 36.5 | 1.1 | 0.3
SMILES | ssDAF-12 act | Wnt bcat act | hgDAF12 agonist | esBAF inh | DAX1 StAR inh | hcDAF12 agonist
N=c1n(CC(=O)c2ccc(Br)s2)c2ccccc2n1Cc1ccccc1 | -1.1 | -1.7 | -2.2 | 18.8 | -0.5 | -0.8
OC1CCN(Cc2ccc(OCc3ccccc3)cc2)CC1 | -0.2 | 5.7 | 11.3* | 3.9 | 1.6 | 6.3*
N#Cc1c(NC(=O)CSc2nnc(-c3ccccc3)o2)sc2c1CCCC2 | x | 1.5 | x | x | x | x
CN(CC1CCCCO1)C(=O)c1cc(COc2ccc(F)cc2Cl)on1 (stereo not given) | 0.2 | 12.7 | 3.6 | 43.4* | 0.4 | 1.7
Nc1nc(SCc2ccccc2Cl)[nH]c(=O)c1-c1ccccc1 | -1.3 | x | -0.2 | 14.1 | -0.3 | -2.0
COc1ccc(/C=N/NC(=O)c2ccc(Br)cc2)c(OC)c1 | -0.9 | -1.9 | 2.3 | 0.8 | 0.1 | 0.4
CCOC(=O)c1c(C)[nH]c(C(=O)NNC(=O)c2ccccc2)c1C | x | 13.8 | x | 7.2 | x | x
CCCN1CCC(=O)N([C@H](CSc2ccc(C)cc2)CC(C)C)CC1 | -0.9 | 29.6 | 4.9 | 46.3* | 1.1 | 1.4
O=C(c1cnc(Cc2c[nH]c3ccccc23)c(I)c1)N1CCCCC1 | 0.5 | 6.8 | 1.0 | 49.5* | 0.4 | 1.1
COc1ccc2cc(C(=O)NCc3ccco3)c(=O)oc2c1 | -0.5 | x | 10.5* | 22.0 | 2.1 | 2.0
CN1CCN(C(=O)C[C@H]2CC[C@@H](NS(=O)(=O)c3cccc(F)c3)[C@H](CO)O2)CC1 | x | x | x | -0.4 | x | x
CN(C)S(=O)(=O)c1ccc(C(=O)Nc2ccc(Cl)cc2)cc1 | -1.4 | 9.7 | -0.2 | 25.5 | -2.0 | -1.1
CC(=O)Nc1sc2c(c1C#N)CCCCC2 | -1.3 | 10.5 | 1.4 | 12.8 | -0.3 | -0.8
CO[C@H]1CN(C)C(=O)c2ccc(NS(=O)(=O)c3ccc(C)cc3)cc2OC[C@H](C)NC[C@H]1C | x | x | x | -6.5 | x | x
COc1ccc(C(=S)NC2CCCCC2)cc1 | -0.8 | x | 6.5 | 49.7* | -0.2 | 0.3
Cc1ccc(-c2ccc3c(c2)O[C@@H](CN(C)C)[C@H](C)CN([C@@H](C)CO)S3(=O)=O)cc1 | x | x | x | -0.5 | x | x
COc1ccc(NC(=O)CSc2nc3ccccc3n2-c2ccccc2)c([N+](=O)[O-])c1 | -1.4 | -5.5 | -1.1 | x | -0.5 | -2.0
CSc1nnc(SCC2=NNC(=O)SC2)s1 | 0.9* | x | 1.1 | x | -0.3 | -0.8
Clc1ccc(-c2csc(N3CCCCCC3)n2)cc1 | -1.1 | 7.7 | 2.9 | 1.7 | 0.3 | 2.1
CC(C)C#Cc1ccc2c(c1)O[C@H](CN(C)Cc1ccncc1)[C@@H](C)CN([C@@H](C)CO)S2(=O)=O | x | x | x | -9.2 | x | x
Cc1cccc(OCC(=O)Nc2ccc3c(c2)OCO3)c1C | -0.7 | 9.7 | 2.1 | 12.4 | 0.5 | -1.1
